PubChem BioAssay (EPA / NIEHS)
Activity calls are given as the source filed them. The calls were made as follows: active = hit-call score of the fitted dose curve at least 0.9, where 1 is the maximum; inactive = score below 0.9.

Tests used:
[1] = ATG_GRE_CIS: Attagene CIS-FACTORIAL HepG2 Assay for human Glucocorticoid Response Elements (GRE) (AID 2282947); conditions: HepG2 GRE cis-reporter, Attagene multiplex mRNA; actives raise or lower the signal
How it was run: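 Assay uses human hepatoma HepG2 cells transfected with cis-promoter reporter units, exposed 24 h. mRNA from reporters detected by RT-PCR plus capillary electrophoresis; DMSO serves as negative control and baseline.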

[2] = ATG_ISRE_CIS: Attagene CIS-FACTORIAL HepG2 Assay for human Interferon Regulatory Factor 1 (IRF1) binding to an Interferon-Stimulated Response Element (ISRE) (AID 2282948); conditions: HepG2 ISRE cis-reporter (Attagene), mRNA transcription readout; actives raise or lower the signal
How it was run: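 Transiently transfected HepG2 cells carrying cis-element reporter units, dosed 24 hours. Reporter mRNA quantified by RT-PCR, fluorescent primer extension, HpaI digestion and capillary electrophoresis. Bidirectional fitting relative to DMSO.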

[3] = ATG_M_32_CIS: Attagene CIS-FACTORIAL HepG2 Assay for M32 Transcription Factor (Internal Marker) (AID 2282949); conditions: HepG2 Attagene cis-factorial M32 reporter, mRNA; actives raise or lower the signal;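 also: background control marker of the multiplexed CIS panel rather than a real target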
How it was run: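 Following 24 h chemical exposure of HepG2 cells transiently expressing cis-promoter reporter constructs, reporter transcript levels were determined by RT-PCR with fluorescent labelling and capillary electrophoresis, then fitted bidirectionally against DMSO.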

[4] = ATG_M_06_CIS: Attagene CIS-FACTORIAL HepG2 Assay for M06 Transcription Factor (Internal Marker) (AID 2282950); conditions: HepG2 Attagene CIS-FACTORIAL M06 internal marker reporter; actives raise or lower the signal
How it was run: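 Steps: transfect HepG2 with multiplexed cis-element reporter constructs; dose chemical 24 h; extract RNA with DNase treatment; reverse-transcribe, PCR-amplify, 6-FAM label, HpaI digest; separate fragments by capillary electrophoresis. Activity fitted both directions versus DMSO.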

[5] = biological target: Hypoxia-inducible factor 1-alpha (Homo sapiens) (UniProt Q16665); test: ATG_HIF1a_CIS: Attagene CIS-FACTORIAL HepG2 Assay for human Hypoxia Inducible Factor 1 (HIF1A) (AID 2282951); conditions: HepG2 Attagene cis-factorial HIF1a reporter transcription; actives raise or lower the signal
Hypoxia-inducible factor 1-alpha (Homo sapiens), sequence (Q16665 whole entry, looked up): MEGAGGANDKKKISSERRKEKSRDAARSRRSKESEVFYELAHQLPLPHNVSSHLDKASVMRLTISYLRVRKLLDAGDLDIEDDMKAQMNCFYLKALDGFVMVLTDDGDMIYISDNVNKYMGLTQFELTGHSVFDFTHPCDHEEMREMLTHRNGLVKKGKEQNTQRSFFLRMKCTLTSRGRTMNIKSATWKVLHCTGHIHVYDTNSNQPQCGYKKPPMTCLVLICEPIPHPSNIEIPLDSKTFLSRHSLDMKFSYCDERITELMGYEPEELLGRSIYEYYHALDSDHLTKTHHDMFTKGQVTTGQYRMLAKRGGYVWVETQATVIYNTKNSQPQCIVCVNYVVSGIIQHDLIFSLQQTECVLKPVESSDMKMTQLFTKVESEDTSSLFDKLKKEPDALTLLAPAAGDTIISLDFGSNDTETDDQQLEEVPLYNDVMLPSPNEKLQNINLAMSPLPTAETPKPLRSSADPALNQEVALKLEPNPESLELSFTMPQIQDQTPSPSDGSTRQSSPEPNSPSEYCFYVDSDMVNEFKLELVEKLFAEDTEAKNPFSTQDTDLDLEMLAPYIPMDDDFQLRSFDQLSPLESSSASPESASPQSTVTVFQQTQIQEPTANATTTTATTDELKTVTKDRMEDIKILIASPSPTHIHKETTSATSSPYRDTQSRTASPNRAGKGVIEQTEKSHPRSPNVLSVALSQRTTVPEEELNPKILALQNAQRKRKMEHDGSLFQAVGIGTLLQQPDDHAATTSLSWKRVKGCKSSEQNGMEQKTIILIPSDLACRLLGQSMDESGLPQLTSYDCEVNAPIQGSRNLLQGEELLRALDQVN
How it was run: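 Measures endogenous transcription-factor activity through cis-regulated reporter mRNA in HepG2. Cells dosed 24 h; transcripts quantified by RT-PCR with 6-FAM-labelled products separated by capillary electrophoresis; DMSO serves as negative control.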

[6] = biological target: Hepatocyte nuclear factor 6 (Homo sapiens) (UniProt Q9UBC0); test: ATG_HNF6_CIS: Attagene CIS-FACTORIAL HepG2 Assay for human Hepatocyte Nuclear Factor 6 (HNF6) (AID 2282952); conditions: HepG2 Attagene cis-factorial HNF6 reporter transcription; actives raise or lower the signal
Hepatocyte nuclear factor 6 (Homo sapiens), sequence (Q9UBC0 whole entry, looked up): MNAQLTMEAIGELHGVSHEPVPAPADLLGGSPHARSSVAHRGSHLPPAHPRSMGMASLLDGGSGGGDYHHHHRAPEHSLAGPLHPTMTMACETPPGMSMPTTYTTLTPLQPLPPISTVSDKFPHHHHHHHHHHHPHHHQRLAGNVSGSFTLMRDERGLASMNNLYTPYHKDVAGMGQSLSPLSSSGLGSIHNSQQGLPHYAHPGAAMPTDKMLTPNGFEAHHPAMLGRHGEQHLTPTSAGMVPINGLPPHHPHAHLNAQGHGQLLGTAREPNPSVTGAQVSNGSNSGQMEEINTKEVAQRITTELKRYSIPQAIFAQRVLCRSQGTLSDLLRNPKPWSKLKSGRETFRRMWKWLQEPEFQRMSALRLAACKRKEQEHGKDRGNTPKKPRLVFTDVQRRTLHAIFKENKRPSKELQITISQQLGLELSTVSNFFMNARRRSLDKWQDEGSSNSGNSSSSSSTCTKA
How it was run: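 Multiplexed mRNA reporter assay in transfected HepG2; 24 h dosing; RT-PCR plus capillary electrophoresis fluorescence; DMSO-referenced bidirectional curve fitting.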

[7] = biological target: Heat shock factor protein 1 (Homo sapiens) (UniProt Q00613); test: ATG_HSE_CIS: Attagene CIS-FACTORIAL HepG2 Assay for human Heat Shock Transcription Factor 1 (HSE) (AID 2282953); conditions: HepG2 HSE cis-reporter, Attagene RNA transcription; actives raise or lower the signal
Heat shock factor protein 1 (Homo sapiens), sequence (Q00613 whole entry, looked up, the tested form may be a part): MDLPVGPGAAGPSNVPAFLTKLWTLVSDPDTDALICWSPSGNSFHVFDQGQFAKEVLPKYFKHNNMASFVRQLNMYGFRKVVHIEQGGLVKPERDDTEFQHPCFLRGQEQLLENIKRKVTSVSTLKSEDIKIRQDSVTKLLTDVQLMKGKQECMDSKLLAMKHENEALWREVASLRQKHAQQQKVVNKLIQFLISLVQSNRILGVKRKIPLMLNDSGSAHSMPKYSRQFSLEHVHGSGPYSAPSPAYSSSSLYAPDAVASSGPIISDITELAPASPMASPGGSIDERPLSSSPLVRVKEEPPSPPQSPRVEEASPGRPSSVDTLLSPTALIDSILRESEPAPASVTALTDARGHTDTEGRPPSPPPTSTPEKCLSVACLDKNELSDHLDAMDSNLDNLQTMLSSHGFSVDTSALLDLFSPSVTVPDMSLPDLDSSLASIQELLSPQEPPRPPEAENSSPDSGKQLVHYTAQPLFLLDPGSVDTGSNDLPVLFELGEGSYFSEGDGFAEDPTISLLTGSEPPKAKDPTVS
How it was run: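 Cells were transfected with cis-element-driven reporter constructs, dosed for 24 h, then total RNA was reverse-transcribed and reporter cDNA amplified, FAM-labelled and digested with HpaI. Fragments were resolved by capillary electrophoresis; gain or loss was fitted against DMSO.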

[8] = ATG_MRE_CIS: Attagene CIS-FACTORIAL HepG2 Assay for human Metal Responsive Element (MRE) (AID 2282954); conditions: HepG2 MRE cis-reporter transcription, Attagene multiplex; actives raise or lower the signal
How it was run: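 After a 24 h chemical exposure, transiently transfected HepG2 cells yield RNA whose reporter sequences are amplified, FAM-labelled and sized by capillary electrophoresis. Curves are fitted bidirectionally relative to DMSO.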

[9] = biological target: Paired box protein Pax-6 (Homo sapiens) (UniProt P26367); test: ATG_Pax6_CIS: Attagene CIS-FACTORIAL HepG2 Assay for human Paired Box 6 (PAX6) (AID 2282956); conditions: HepG2 CIS-FACTORIAL PAX6 reporter transcription, RNA readout; actives raise or lower the signal
Paired box protein Pax-6 (Homo sapiens), sequence (P26367 whole entry, looked up): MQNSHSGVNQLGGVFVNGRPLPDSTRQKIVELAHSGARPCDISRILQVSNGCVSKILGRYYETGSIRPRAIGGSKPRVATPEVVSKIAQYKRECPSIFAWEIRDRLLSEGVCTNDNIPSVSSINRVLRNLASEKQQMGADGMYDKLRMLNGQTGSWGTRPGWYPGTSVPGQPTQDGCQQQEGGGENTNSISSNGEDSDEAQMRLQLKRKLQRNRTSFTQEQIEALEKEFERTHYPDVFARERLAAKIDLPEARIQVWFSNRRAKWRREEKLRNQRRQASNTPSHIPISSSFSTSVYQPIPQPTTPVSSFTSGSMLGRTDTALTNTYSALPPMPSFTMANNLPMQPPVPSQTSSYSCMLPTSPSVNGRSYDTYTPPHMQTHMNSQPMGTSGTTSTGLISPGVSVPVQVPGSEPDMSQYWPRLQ
How it was run: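 HepG2 cells transiently transfected with cis-promoter-driven multiplexed reporter units sensing endogenous transcription factor activity; 24 h chemical exposure. Reporter mRNA quantified by RT-PCR, 6-FAM labelling, HpaI digestion and capillary electrophoresis; bidirectional fit versus DMSO baseline.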

[10] = ATG_PXRE_CIS: Attagene CIS-FACTORIAL HepG2 Assay for human Pregnane X Receptor Element (PXRE) (AID 2282957); conditions: HepG2 Attagene CIS-FACTORIAL PXRE reporter, mRNA; actives raise or lower the signal
How it was run: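 Cells: HepG2, transiently transfected reporter units under cis promoter control. Exposure: 24 h. Detection: reporter mRNA via RT-PCR/CE fluorescence; bidirectional fitting, DMSO-referenced.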

[11] = ATG_RORE_CIS: Attagene CIS-FACTORIAL HepG2 Assay for human RAR-related Orphan Receptor Element (RORE) (AID 2282959); conditions: HepG2 Attagene cis-factorial RORE reporter, mRNA; actives raise or lower the signal
How it was run: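 Cells were HepG2 carrying transfected cis-regulated reporter constructs, dosed for 24 hours. Total RNA was reverse-transcribed and reporter cDNA amplified, fluorescently labeled and sized by capillary electrophoresis. Activity was fitted bidirectionally relative to DMSO.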

[12] = ATG_Sox_CIS: Attagene CIS-FACTORIAL HepG2 Assay for human SRY-box transcription factor (SOX) (AID 2282960); conditions: HepG2 Attagene cis-factorial SOX reporter, mRNA; actives raise or lower the signal
How it was run: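 Transient MRTU transfection of HepG2; 24 h compound incubation; TriZol RNA, oligo(dT) RT, PCR, 6-FAM primer extension, HpaI cut, CE. Bidirectional fit, DMSO = baseline.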

[13] = biological target: Transcription factor Sp1 (Homo sapiens) (UniProt P08047); test: ATG_Sp1_CIS: Attagene CIS-FACTORIAL HepG2 Assay for human Specificity Protein 1 (Sp1) (AID 2282961); conditions: HepG2 Sp1 cis-reporter transcription, actives raise or lower the signal
Transcription factor Sp1 (Homo sapiens), sequence (P08047 whole entry, looked up): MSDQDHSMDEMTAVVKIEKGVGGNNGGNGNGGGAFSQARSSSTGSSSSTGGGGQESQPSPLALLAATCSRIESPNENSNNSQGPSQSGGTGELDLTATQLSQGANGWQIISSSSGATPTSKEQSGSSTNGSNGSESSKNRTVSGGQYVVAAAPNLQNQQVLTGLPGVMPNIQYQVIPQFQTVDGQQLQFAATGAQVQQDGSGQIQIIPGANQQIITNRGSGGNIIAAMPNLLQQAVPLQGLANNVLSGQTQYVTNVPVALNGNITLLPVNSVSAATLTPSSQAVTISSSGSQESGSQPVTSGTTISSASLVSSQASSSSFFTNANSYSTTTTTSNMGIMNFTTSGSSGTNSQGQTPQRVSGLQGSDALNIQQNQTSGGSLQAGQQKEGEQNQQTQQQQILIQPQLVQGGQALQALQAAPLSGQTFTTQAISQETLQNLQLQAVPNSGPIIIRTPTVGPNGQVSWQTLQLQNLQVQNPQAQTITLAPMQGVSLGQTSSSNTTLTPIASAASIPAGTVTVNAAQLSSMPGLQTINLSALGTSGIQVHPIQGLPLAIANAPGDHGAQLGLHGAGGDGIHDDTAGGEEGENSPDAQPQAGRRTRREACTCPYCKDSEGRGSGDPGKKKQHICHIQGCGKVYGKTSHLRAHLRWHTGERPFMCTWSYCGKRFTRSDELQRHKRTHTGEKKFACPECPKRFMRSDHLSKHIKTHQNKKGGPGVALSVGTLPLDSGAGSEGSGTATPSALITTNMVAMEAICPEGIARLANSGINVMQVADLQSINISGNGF
How it was run: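 Endogenous Sp1 activity was gauged in human liver HepG2 cells bearing transfected reporter units under a cis-regulating promoter. After 24 h dosing, reporter mRNA was quantified by RT-PCR with capillary electrophoresis, and activity fitted bidirectionally versus DMSO.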

[14] = ATG_SREBP_CIS: Attagene CIS-FACTORIAL HepG2 Assay for human Sterol Regulatory Element Binding (SREBP) (AID 2282962); conditions: HepG2 Attagene cis-factorial SREBP reporter, mRNA; actives raise or lower the signal
How it was run: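 HepG2 cells transiently transfected with multiplexed cis-promoter reporter units sensing endogenous transcription factors; reporter mRNA measured 24 h after dosing by RT-PCR, 6-FAM labeling, HpaI digestion and capillary electrophoresis. Bidirectional fit versus DMSO.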

[15] = ATG_TA_CIS: Attagene CIS-FACTORIAL HepG2 Assay for human TA Basal Promoter (AID 2282964); conditions: HepG2 Attagene CIS-factorial TA basal promoter reporter; actives raise or lower the signal
How it was run: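 Steps: transfect HepG2 with MRTUs; dose 24 h; isolate RNA, DNase-treat, reverse-transcribe; PCR and FAM-label reporter cDNA; digest with HpaI 2h at 37 C; run capillary electrophoresis. Activity fitted both directions against DMSO.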

[16] = ATG_TCF_b_cat_CIS: Attagene CIS-FACTORIAL HepG2 Assay for human T-Cell-Factor with beta-catenin (TCF/b-cat) (AID 2282965); conditions: HepG2 TCF/beta-catenin cis-reporter transcription, actives raise or lower the signal
How it was run: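 Measured: reporter mRNA in HepG2 transiently transfected with cis-promoter reporter units, 24 h after chemical addition. Fitting was bidirectional, DMSO as negative control.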

[17] = ATG_PPRE_CIS: Attagene CIS-FACTORIAL HepG2 Assay for human Peroxisome Proliferator-activated Response Element (PPRE) (AID 2282958); conditions: HepG2 PPRE cis-element reporter, Attagene transcription factor profiling; actives raise or lower the signal
How it was run: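 Cells are first transfected transiently with the multiplexed reporter library, then dosed for 24 h. Total RNA is reverse-transcribed, amplified, fluorescently end-labeled and HpaI-cut before capillary electrophoresis; activity is fitted bidirectionally against DMSO controls.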

[18] = biological target: Signal transducer and activator of transcription 3 (Homo sapiens) (UniProt P40763); test: ATG_STAT3_CIS: Attagene CIS-FACTORIAL HepG2 Assay for human Signal Transducer and Activator of Transcription 3 (STAT3) (AID 2282963); conditions: HepG2, Attagene cis-factorial STAT3 reporter transcription; actives raise or lower the signal
Signal transducer and activator of transcription 3 (Homo sapiens), sequence (P40763 whole entry, looked up): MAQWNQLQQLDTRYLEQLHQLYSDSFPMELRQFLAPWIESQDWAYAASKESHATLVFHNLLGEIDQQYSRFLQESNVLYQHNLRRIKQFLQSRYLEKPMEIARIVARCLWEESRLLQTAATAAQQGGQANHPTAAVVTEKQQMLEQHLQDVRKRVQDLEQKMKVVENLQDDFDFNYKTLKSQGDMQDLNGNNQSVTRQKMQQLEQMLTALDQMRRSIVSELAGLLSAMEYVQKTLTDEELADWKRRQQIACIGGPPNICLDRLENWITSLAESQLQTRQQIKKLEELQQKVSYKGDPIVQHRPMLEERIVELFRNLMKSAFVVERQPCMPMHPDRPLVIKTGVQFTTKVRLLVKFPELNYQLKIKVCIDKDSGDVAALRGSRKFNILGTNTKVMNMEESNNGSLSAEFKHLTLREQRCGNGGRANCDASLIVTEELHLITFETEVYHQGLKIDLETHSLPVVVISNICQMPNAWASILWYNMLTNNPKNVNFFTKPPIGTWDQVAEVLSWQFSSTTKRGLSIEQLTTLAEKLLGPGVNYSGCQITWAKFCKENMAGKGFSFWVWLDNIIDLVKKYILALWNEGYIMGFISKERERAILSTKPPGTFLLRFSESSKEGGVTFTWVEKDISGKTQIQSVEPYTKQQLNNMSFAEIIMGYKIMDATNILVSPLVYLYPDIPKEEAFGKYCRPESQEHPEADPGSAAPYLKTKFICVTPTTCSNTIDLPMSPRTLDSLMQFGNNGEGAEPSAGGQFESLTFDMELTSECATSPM
How it was run: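 After a 24 h compound incubation, total RNA from MRTU-transfected HepG2 cells was converted to cDNA and reporter sequences PCR-amplified, labelled and profiled by capillary electrophoresis. Gain and loss of signal were referenced to DMSO.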

[19] = ATG_PBREM_CIS: Attagene CIS-FACTORIAL HepG2 Assay for human Phenobarbital-responsive Enhancer Module (PBREM) (AID 2282955); conditions: HepG2 PBREM cis-reporter, Attagene multiplexed transcription; actives raise or lower the signal
How it was run: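 Fluorescence of labelled reporter cDNA fragments, resolved by capillary electrophoresis, gives mRNA induction in transfected HepG2 cells treated for 24 h; DMSO serves as negative control and baseline.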

Measured: AC50

CCCCCC=CCC(=O)OC
active: [10] 100 µM
not listed: [17] | [18] | [19]
inactive: all other assays above

C=C[C@@H](C)CCC=C(C)C
not listed: [10] | [19]
inactive: all other assays above

OCCOCCOCCOCCO
active: [7] 57.2 µM | [10] 29.4 µM
not listed: [11] | [17] | [18] | [19]
inactive: all other assays above

CCCCCCCCCCCCOCCO
active: [2] 20.4 µM | [13] 49.9 µM | [14] 49.1 µM
not listed: [8] | [17]
inactive: all other assays above

CCCC1CCC(=O)O1 (stereo not given)
not listed: [7] | [12] | [18]
inactive: all other assays above

CCCCOCCOCCSC#N
active: [10] 1.92 µM
not listed: [7]
inactive: all other assays above

CC1CCC(C(C)CS)CC1S (stereo not given)
active: [1] 55 µM | [5] 53.7 µM | [6] 46.8 µM | [10] 2.54 µM | [12] 52.9 µM | [13] 52.1 µM
not listed: [7] | [11] | [15] | [16] | [19]
inactive: all other assays above

C=CC(=O)OCC(O)COc1ccccc1 (stereo not given)
active: [1] 67.3 µM | [2] 27.4 µM | [7] 134 µM | [9] 41.2 µM | [12] 26.3 µM
not listed: [8] | [11] | [14] | [17]
inactive: all other assays above

CC1(C)[C@H]2CC[C@]1(C)[C@H](O)C2
active: [10] 68.7 µM
not listed: [8] | [17]
inactive: all other assays above
